# Reference: PubChem BioAssay AID720597 (Broad Institute, 2013)
# Entries with a potency or affinity are not part of this list. A number with no mark means an inactive call.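 The calls were made as follows: active = fitted half-maximal dose no more than twice the top valid tested dose, for compounds that lower signal; inconclusive = fit invalid, or curve flat with activity between -70 and -30; inactive = potency past limit, curve flat within ±30, or signal increasing.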
# Target: NAD-dependent protein deacylase sirtuin-5, mitochondrial (Homo sapiens) (UniProt Q9NXA8)
# Experiment: blockers of sirtuin-5 peptide desuccinylation – biochemical, fluorescence imaging, cherry-pick, set 6, dose response (AID 720597);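 also: lower AMC signal can also come from blocking the trypsin step; 0% = median of neutral control wells and -100% = median of positive control wells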
# Conditions: Purified SirT5, succinyl-peptide-AMC/trypsin fluorescence; series mostly up to 15 µM; activity change, negative = inhibition: at the top concentration
# NAD-dependent protein deacylase sirtuin-5, mitochondrial (Homo sapiens), sequence (Q9NXA8 whole entry, looked up): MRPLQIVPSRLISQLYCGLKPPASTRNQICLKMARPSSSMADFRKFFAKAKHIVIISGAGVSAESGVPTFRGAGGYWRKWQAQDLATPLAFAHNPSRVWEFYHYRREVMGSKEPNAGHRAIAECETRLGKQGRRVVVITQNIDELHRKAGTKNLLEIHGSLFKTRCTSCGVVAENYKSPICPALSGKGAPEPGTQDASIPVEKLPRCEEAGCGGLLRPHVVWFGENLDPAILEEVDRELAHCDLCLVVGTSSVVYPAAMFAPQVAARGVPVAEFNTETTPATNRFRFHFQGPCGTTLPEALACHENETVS
row,Compound,"activity change, negative = inhibition"
1,O=C(CCN1CCCCC1)N[C@@H]1CC[C@@H](CC(=O)N2CCC(Cc3ccccc3)CC2)O[C@H]1CO,0.115%
2,C[C@H](O)C#Cc1ccc2c(c1)O[C@H](CN(C)Cc1ccc(-c3ccccc3)cc1)[C@H](C)CN([C@@H](C)CO)S2(=O)=O,-28.8%
3,C[C@H](CO)N1C[C@H](C)[C@H](CN(C)S(=O)(=O)c2ccccc2F)Oc2cc(C#Cc3cccc(F)c3)ccc2S1(=O)=O,4.83%
4,CN(C)C(=O)[C@@H]1[C@@H](CO)[C@@H]2Cn3c(ccc(-c4ccccc4)c3=O)[C@H]1N2CCc1ccccc1,16.8%
5,C[C@H]1CN([C@@H](C)CO)C(=O)c2cc(NC(=O)CCC(F)(F)F)ccc2O[C@H]1CN(C)Cc1ccc(C(F)(F)F)cc1,-26.3%
6,O=C(CC1CC1)N1CC2(C1)[C@@H](c1ccccc1)[C@@H](CO)N2Cc1cccc(F)c1,-9.95%
7,CNC[C@H]1Oc2ccc(NC(=O)Nc3ccc(F)cc3)cc2CC(=O)N([C@@H](C)CO)C[C@@H]1C,19.6%
8,Cc1noc(C)c1S(=O)(=O)N(C)C[C@@H]1Oc2ccc(NC(=O)Cn3cnnn3)cc2C(=O)N([C@@H](C)CO)C[C@@H]1C,-12.8%
9,C[C@@H]1CCCCO[C@@H](CN(C)S(=O)(=O)c2ccc(F)cc2)[C@H](C)CN([C@@H](C)CO)C(=O)c2cc(NC(=O)Nc3ccc4c(c3)OCO4)ccc2O1,-4.57%
10,C[C@H]1CN([C@@H](C)CO)S(=O)(=O)c2ccc(/C=C/c3ccccc3)cc2O[C@H]1CN(C)C(=O)Nc1cc(F)ccc1F,31.2%
11,Cc1ccc(S(=O)(=O)N(C)C[C@H]2Oc3ncc(-c4ccncc4)cc3C(=O)N([C@@H](C)CO)C[C@@H]2C)cc1,-4.75%
